High-throughput results (PubChem)
In the library only some 3.5% were active in any assay of this set; here they are far more common.
FBW7 activator: activators of human E3 ligase FBW7 | AlphaScreen FBW7–phospho-cyclin E peptide binding, activator screen | normalized activity (activation), % at 26.1 µM | actives 0.13% (n = 650,000) | AID 1259310; in the data active means normalized activity above about 1.9%;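 further: purified mutant Fbw7 with reduced substrate affinity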
TEAD-YAP block: TEAD-YAP interaction inhibition; HEK-TIYL cells, TEAD-Gal4/YAP UAS-luciferase luminescence; AID 1259422; actives 1.4% (n = 640,000); inhibition, % at 9.12 µM; in the data active means inhibition above about 32%
GPR151 ag: activators of human GPR151; PathHunter beta-arrestin GPR151 cells, luminescence; actives 1% (n = 650,000); Q8TDV0; activation, % at 11.2 µM; in the data active means activation above about 4.9%
Target sequence (Q8TDV0 whole entry, looked up): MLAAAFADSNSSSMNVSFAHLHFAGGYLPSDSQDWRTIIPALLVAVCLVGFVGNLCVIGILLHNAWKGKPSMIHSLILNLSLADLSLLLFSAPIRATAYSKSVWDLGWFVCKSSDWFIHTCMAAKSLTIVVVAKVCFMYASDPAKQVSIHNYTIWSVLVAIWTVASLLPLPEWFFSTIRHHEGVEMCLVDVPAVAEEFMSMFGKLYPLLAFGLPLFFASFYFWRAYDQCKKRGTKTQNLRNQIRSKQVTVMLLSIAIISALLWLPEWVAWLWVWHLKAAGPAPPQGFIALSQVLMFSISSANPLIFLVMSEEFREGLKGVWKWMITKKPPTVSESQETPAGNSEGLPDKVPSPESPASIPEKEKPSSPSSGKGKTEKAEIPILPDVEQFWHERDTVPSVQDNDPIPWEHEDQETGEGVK
MITF primary: blocks human microphthalmia-associated transcription factor. O75030. AlphaScreen MITF homodimerization, bead proximity signal. inhibition, % at 2.6 µM. actives 0.91% (n = 650,000); in the data active means inhibition above about 50%
Of the large screens only hits and unclear results are named; the others gave an inactive call.

O=C1C(=C2SCCS2)CC/C1=C\c1ccco1	MITF primary 91
COc1ccc(/C=C/C(C)=N\Nc2ccc([N+](=O)[O-])cc2)cc1	none
Cc1ccc(CNc2ccc3ncc(-c4cncnc4)n3n2)c(C)c1	none
CCCCCCNC(=O)CCCN1C(=O)c2ccccc2C1=O	none
O=c1c2cnn(-c3ccccc3)c2nnn1Cc1cccnc1	FBW7 activator 1.9
CCOC(=O)Cc1[nH]nc2c1C1(C(=O)Nc3ccccc31)C(C#N)=C(N)O2 (stereo unspecified)	none
O=C(NN=C1CCCC1)c1n[nH]c2c1CCC2	TEAD-YAP block 64
COc1ccc(C2C(C(C)=O)=C(O)C(=O)N2c2nc3ccccc3s2)c(OC)c1 (stereo unspecified)	TEAD-YAP block 47
CN(Cc1n[nH]c2c1CCCC2)C(=O)CC1C(=O)NCCN1C/C=C/c1ccccc1 (stereo unspecified)	none
CC(=O)Nc1ccc(Nc2nc(NC3CCC(O)CC3)nc3c2ncn3C(C)C)cc1 (stereo unspecified)	none
O=C(c1ccc(S(=O)(=O)c2ccccc2Cl)c([N+](=O)[O-])c1)N1CCN(Cc2ccccc2)CC1	TEAD-YAP block 33
COCCNC(=O)c1cccc(OC2CCN(Cc3ccc(F)c(OC)c3)CC2)c1	none
COc1cc(Nc2cc(Nc3nc4ccccc4n3C)nc(N)n2)cc(OC)c1OC	none
CNCCOc1ccccc1-c1ccccc1	none
O=C(CN1CCC(c2ccncc2)CC1)NCc1cccs1	none
O=C1c2ccccc2C(=O)N1CCOc1ccccc1F	none
Cc1cc(C(=O)N/N=C/c2ccccc2OC(F)F)c2ccccc2n1	TEAD-YAP block 34
Cc1oc(-c2ccc(Cl)cc2)nc1CSCC(=O)NC1CC1	none
C/C(CC(C)(C)c1ccccc1)=N\NC(N)=O	none
Cc1c(C(=O)O)[nH]c2c1C(=O)CC(c1ccccc1Cl)C2 (stereo unspecified)	none
CCOC(=O)c1ccc(OCC2c3cc(OC)c(OC)cc3CCN2C(=O)c2ccc(OCC)c(OCC)c2)cc1 (stereo unspecified)	none
Cc1ccc2nc(-c3cc4ccccc4oc3=N)[nH]c2c1	TEAD-YAP block 93
COc1ccc(C2=NN(C(=O)CSc3nnc(CNC(=O)c4cccc([N+](=O)[O-])c4C)n3C)C(c3cccc(OC)c3OC)C2)cc1 (stereo unspecified)	none
O=S(=O)(NCC(c1cccs1)S(=O)(=O)c1cccs1)c1ccccc1 (stereo unspecified)	none
COc1ccc(N2C(N)=C(C#N)C(c3ccc(O)c(OC)c3)C3=C2CCCC3=O)cc1 (stereo unspecified)	TEAD-YAP block 58
C=CCn1c2ccccc2c2nnc(SCC(=O)NC(C)(C)C)nc21	none
OCCNc1nc(N2CCCC2CO)nc2c1ncn2-c1ccccc1 (stereo unspecified)	TEAD-YAP block 55
CCOC(=O)c1sc2nc(CC(=O)OC)nc(NCc3ccccc3OC)c2c1C	none
Cc1ccc(NC(=O)c2nc[nH]c2C(=O)Nc2ccc(C)cc2)cc1	none
CC(=O)/C=C/c1ccc(OCc2ccccc2)cc1	TEAD-YAP block 44
CC(=NCCO)c1c(-c2ccccc2)[nH]n(-c2nc3ccccc3s2)c1=O	none
O=C1c2ccccc2NC(c2cccc([N+](=O)[O-])c2)N1c1ccc(F)cc1 (stereo unspecified)	none
CCN(CC)S(=O)(=O)c1cccc(NC(=O)CC23CC4CC(CC(C4)C2)C3)c1	none
COc1ccc2cc3c(N)nn(C(=O)c4cc(OC)c(OC)c(OC)c4)c3nc2c1	TEAD-YAP block 51
C=CCNc1nc(Nc2ccc(I)cc2C)nc(OC)n1	none
Cc1cc(C(=O)COC(=O)c2cccc(N(C)C)c2)c(C)n1CC1CCCO1 (stereo unspecified)	TEAD-YAP block 38.4
CCOC(=O)CCCN1C(=O)S/C(=C/c2ccc(OC)cc2)C1=S	TEAD-YAP block 47
CCCNc1nc(NCCCN2CCCC2=O)nc2c1ncn2-c1ccccc1	TEAD-YAP block 41.8
CCOC(=O)CSc1nn2c(=O)c(C)nnc2s1	none
CCCCOc1ccc(C(=O)N/C(=C\c2cccc([N+](=O)[O-])c2)C(=O)OC)cc1	none
CCOCCOC(=O)c1[nH]c2c(c1C)C(=O)CC(c1cccs1)C2 (stereo unspecified)	TEAD-YAP block 54
Cn1nc(-c2ccc(F)cc2)nc2c(=O)n(C)c(=O)nc1-2	TEAD-YAP block 89.3
O=C(C1CCN(Cc2ccccc2F)CC1)N1CCc2ccccc2C1	none
N[C@H](CCc1ccccc1)c1nc2ccc(-c3cn[nH]c3)cc2c(=O)[nH]1	none
CCCCc1ccc(C2=N/C(=C\c3ccc(OC)c(OC(C)=O)c3)C(=O)O2)cc1	none
CCCCOc1ccccc1C1CC(=O)NC2=C1C(=O)CCC2 (stereo unspecified)	TEAD-YAP block 57.0
